In PubChem BioAssay (Tox21):
“And” between values parts separate entries of the source, which are not always exact repeats. Equal entries are not always repeated. Results filed as inconclusive are left out. A call without a number means that no potency is given here. Some compounds were tested as several samples or in several runs, with calls that do not always agree. The source made the active and inactive calls. Unless noted, calls follow the shape of the dose curve; as a rule, active = well fitted curve in the direction sought with a large enough effect in the repeat runs; inconclusive = weak or mixed curves; inactive = no such curve, though single readings can be large; an effect the other way counts as inactive or inconclusive.

Legend:
[1] = target: Luciferin 4-monooxygenase (Photinus pyralis) (UniProt P08659); experiment: qHTS assay to identify small molecule inhibitors of firefly luciferase (AID 1224835); also: nearly all actives have a fitted effect of over 25% in size
Luciferin 4-monooxygenase (Photinus pyralis), sequence (P08659 whole entry, looked up): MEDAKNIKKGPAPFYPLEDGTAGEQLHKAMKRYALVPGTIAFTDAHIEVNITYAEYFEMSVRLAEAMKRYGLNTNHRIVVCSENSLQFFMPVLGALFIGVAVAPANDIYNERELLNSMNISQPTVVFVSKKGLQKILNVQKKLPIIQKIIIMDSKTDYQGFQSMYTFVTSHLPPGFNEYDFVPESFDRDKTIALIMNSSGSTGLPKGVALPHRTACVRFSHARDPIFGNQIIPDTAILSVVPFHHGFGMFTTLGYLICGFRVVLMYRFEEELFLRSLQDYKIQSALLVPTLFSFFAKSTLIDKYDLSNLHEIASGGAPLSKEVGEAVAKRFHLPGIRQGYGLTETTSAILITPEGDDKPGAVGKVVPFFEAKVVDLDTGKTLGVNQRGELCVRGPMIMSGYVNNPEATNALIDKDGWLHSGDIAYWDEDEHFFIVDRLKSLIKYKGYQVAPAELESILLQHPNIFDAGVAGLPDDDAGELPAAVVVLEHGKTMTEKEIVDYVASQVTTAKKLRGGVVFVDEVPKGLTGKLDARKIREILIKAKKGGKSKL
Procedure, shortened: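 Biochemical qHTS: compounds run as interplate titrations against purified firefly enzyme, with D-luciferin and ATP each at its KM concentration. Light output recorded by CCD imaging.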

[2] = qHTS assay to identify small molecule agonists of the constitutive androstane receptor (CAR) signaling pathway - cell viability counter screen (AID 1224836); also: nearly all actives have a fitted effect of over 45% in size; also: potency is read from the fitted curve at half-maximal effect
Procedure, shortened: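 HepG2-CYP2B6-hCAR, 2500 cells/well, 4 h pre-incubation; cpd 15 conc + PK11195 0.75 uM final; 23 h, 37 C/5% CO2; CellTiter-Fluor, fluorescence.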

[3] = qHTS assay to identify small molecule antagonists of the constitutive androstane receptor (CAR) signaling pathway - cell viability counter screen (AID 1224837); also: nearly all actives have a fitted effect of over 45% in size; also: potency is read from the fitted curve at half-maximal effect
Procedure, shortened: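 Cytotoxicity counter-screen: CellTiter-Fluor fluorescence after 23 h compound exposure (15-point qHTS) in double-stable HepG2-CYP2B6-hCAR cells, with 50 nM CITCO added.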

[4] = target: Nuclear receptor subfamily 1 group I member 3 (Homo sapiens) (UniProt Q14994); experiment: qHTS assay to identify small molecule agonists of the constitutive androstane receptor (CAR) signaling pathway (AID 1224839); also: nearly all actives have a fitted effect of over 15% in size; also: potency is read from the fitted curve at half-maximal effect;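 as to activation: HepG2 cells stably carrying human CAR and a CYP2B6 luciferase reporter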
Nuclear receptor subfamily 1 group I member 3 (Homo sapiens), sequence (Q14994 whole entry, looked up): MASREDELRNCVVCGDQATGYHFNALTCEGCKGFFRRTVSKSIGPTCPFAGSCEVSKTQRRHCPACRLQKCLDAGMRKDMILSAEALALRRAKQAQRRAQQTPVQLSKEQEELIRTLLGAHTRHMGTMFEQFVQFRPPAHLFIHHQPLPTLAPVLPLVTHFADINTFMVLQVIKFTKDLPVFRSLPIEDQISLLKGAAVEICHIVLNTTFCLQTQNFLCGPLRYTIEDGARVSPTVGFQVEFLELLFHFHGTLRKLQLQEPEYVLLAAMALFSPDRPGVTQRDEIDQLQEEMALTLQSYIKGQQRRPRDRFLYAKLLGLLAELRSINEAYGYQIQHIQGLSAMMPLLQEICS
Procedure, shortened: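 HepG2-CYP2B6-hCAR cells, 2500/well, 4 h pre-incubation; compounds 15 conc.; PK11195 0.75 uM final; 24 h, 37 C/5% CO2; ONE-Glo luciferase read.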

[5] = qHTS assay to identify small molecule antagonists of the estrogen related receptor signaling pathway with the pleiotropic PPARgamma coactivator (PGC) from Tox21 10K library (AID 1224841; call rule not given here; also: actives are mostly falling curves and most rising ones were filed inactive; nearly all actives have a fitted effect of over 50% in size; also: potency is read from the fitted curve at half-maximal effect)
Procedure, shortened: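 Luminescence (One-Glo, 30 min at room temperature) after 18 h compound treatment at 37 C of PGC/ERR reporter cells plated at 2,000 cells/well and settled 6 h beforehand.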

[6] = qHTS assay to identify small molecule agonists of the estrogen related receptor signaling pathway with the pleiotropic PPARgamma coactivator (PGC) from Tox21 10K library (AID 1224842); also: nearly all actives have a fitted effect of over 15% in size; also: potency is read from the fitted curve at half-maximal effect
Procedure, shortened: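 PGC/ERR reporter cell line, 2,000 cells per well, incubated 6 h at 37 C before 23 nL compound in DMSO was added. After 18 h at 37 C, One-Glo luminescence read following 30 min at room temperature.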

[7] = qHTS assay to identify small molecule agonists of the hypoxia (HIF-1) signaling pathway - cell viability counter screen (AID 1224844; calls by dose curve; also: nearly all actives have a fitted effect of over 50% in size; also: potency is read from the fitted curve at half-maximal effect)
Procedure, shortened: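 Cytotoxicity measured by CellTiter-Glo ATP luminescence in the wells also read for beta-lactamase signal. Cells were HRE-bla ME-180 (2,000/well, 0.5% dialyzed FBS), exposed to compounds for 17 h at 37C.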

[8] = qHTS assay to identify small molecule agonists of H2AX (AID 1224845; active = well fitted activation curve with a large enough effect in the signal ratio in the repeat runs, not every such curve was filed as active; the % refers to the signal ratio; also: potency is read from the fitted curve at half-maximal effect)
Procedure, shortened: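 Wild-type CHO-K1 cells, plated overnight, exposed 3hr at 37C to 15 concentrations (0.76% DMSO final). Lysed, then HTRF anti-pH2AX (S139) cryptate and anti-H2AX-d2 antibodies, 24 hr room temperature; 665/620 nm emission read.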

[9] = qHTS assay to identify small molecule antagonists of the estrogen related receptor (ERR) signaling pathway from Tox21 library (AID 1224848); also: nearly all actives have a fitted effect of over 50% in size; also: potency is read from the fitted curve at half-maximal effect
Procedure, shortened: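 Compounds dissolved in DMSO are pin-transferred onto ERR reporter cells (2,000 per well) that have settled for 6 h at 37 C. Plates then incubate 18 h at 37 C before ONE-Glo luciferase reagent and a luminescence read 30 min later.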

[10] = qHTS assay to identify small molecule agonists of the estrogen related receptor (ERR) signaling pathway from Tox21 library (AID 1224849; calls by dose curve; also: nearly all actives have a fitted effect of over 15% in size); settings: ERR reporter cell line, ONE-Glo luciferase, 18 h; at 92.4 µM (top of the series) unless noted
Procedure, shortened: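 Luminescent agonist read-out (One-Glo, 30-minute room-temperature incubation) following 18-hour compound treatment at 37 C of the ERR cell line, which had been plated 6 hours before dosing.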

[11] = qHTS RealTime-Glo MT Cell Viability Assay in HEK293 cells - 32 hour (AID 1224868); also: nearly all actives have a fitted effect of over 50% in size; also: potency is read from the fitted curve at half-maximal effect
Procedure, shortened: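 HEK293 cells were seeded at 600 cells/well together with NanoLuc luciferase and cell-permeant prosubstrate, preincubated 5 h at 37 C/5% CO2, then given compound in DMSO by pintool. Luminescence from viable-cell prosubstrate reduction was read repeatedly over 40 h.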

[12] = A CellTox Green Cytotoxicity Assay to monitor cytotoxicity in HEK293 cells - 0 hour (AID 1224869); also: nearly all actives have a fitted effect of over 50% in size
Procedure, shortened: (§1)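 Fluorescence from a DNA-binding dye excluded by viable cells was measured repeatedly in the same HEK293 wells (600 cells/well) during continuous compound exposure at 37 C. Each assay gives one read point: 0, 8, 16, 24, 32 or 40 h.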

[13] = target: Thyrotropin receptor (Homo sapiens) (UniProt P16473); experiment: qHTS assay to identify small molecule agonists of the thyroid stimulating hormone receptor (TSHR) signaling pathway (AID 1224843; calls by dose curve; also: nearly all actives have a fitted effect of over 45% in size; also: potency is read from the fitted curve at half-maximal effect)
Thyrotropin receptor (Homo sapiens), sequence (P16473 whole entry, looked up): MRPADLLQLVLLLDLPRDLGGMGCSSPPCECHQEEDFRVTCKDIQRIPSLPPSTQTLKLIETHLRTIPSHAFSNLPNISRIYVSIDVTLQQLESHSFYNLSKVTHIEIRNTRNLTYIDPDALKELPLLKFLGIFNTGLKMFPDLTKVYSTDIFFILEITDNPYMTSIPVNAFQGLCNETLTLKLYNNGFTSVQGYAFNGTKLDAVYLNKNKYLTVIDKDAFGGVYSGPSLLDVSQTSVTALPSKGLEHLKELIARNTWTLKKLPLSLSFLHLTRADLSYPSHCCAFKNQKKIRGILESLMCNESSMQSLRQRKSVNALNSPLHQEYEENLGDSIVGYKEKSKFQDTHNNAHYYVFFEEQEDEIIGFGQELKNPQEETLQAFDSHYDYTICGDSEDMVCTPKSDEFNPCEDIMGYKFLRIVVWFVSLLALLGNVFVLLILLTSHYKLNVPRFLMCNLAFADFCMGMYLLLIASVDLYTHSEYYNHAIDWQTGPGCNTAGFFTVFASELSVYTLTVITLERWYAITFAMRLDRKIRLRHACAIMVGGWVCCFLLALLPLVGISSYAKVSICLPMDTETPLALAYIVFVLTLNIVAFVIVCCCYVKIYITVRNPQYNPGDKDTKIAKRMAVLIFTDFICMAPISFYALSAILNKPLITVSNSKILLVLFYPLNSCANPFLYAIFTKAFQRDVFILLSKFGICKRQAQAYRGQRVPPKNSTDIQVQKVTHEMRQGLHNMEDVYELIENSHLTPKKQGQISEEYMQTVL
Procedure, shortened: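 HEK293/TSHR, 800 cells/well; cpd 30 min RT; add cAMP-d2 + anti-cAMP-cryptate, 1 h RT; fluorescence read on plate reader. 15-pt titration, n=3.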

[14] = qHTS assay to identify small molecule agonists of H2AX - cell viability counter screen (AID 1224847; calls by dose curve; also: nearly all actives have a fitted effect of over 30% in size; also: potency is read from the fitted curve at half-maximal effect)
Procedure, shortened: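 Cells plated first: CHO-K1, 1000 per well in 10% FBS medium, incubated overnight at 37C. Then 15-point compound titration added (final DMSO 0.76%) for 3 hr. Finally CellTiter-Glo added and luminescence read.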

[15] = qHTS RealTime-Glo MT Cell Viability Assay in HepG2 cells - 24 hour (AID 1224867); also: nearly all actives have a fitted effect of over 50% in size; also: potency is read from the fitted curve at half-maximal effect
Procedure, shortened: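 HepG2 cells were seeded at 600 cells/well together with NanoLuc luciferase and a cell-permeant prosubstrate, preincubated 5 h at 37 C/5% CO2, then pin-dosed with compounds in DMSO. Nonlytic luminescence from viable cells was read at each time point.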

[16] = qHTS RealTime-Glo MT Cell Viability Assay in HepG2 cells - 40 hour (AID 1224870); also: nearly all actives have a fitted effect of over 50% in size; also: potency is read from the fitted curve at half-maximal effect
Procedure, shortened: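 HepG2 cells (600/well) mixed with RealTime-Glo MT reagent, settled 5 h at 37 C/5% CO2 before compound addition. Nonlytic NanoLuc luminescence from viable-cell prosubstrate reduction read repeatedly during 40 h treatment at 37 C.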

[17] = A CellTox Green Cytotoxicity Assay to monitor cytotoxicity in HEK293 cells - 40 hour (AID 1224871); also: nearly all actives have a fitted effect of over 45% in size; also: potency is read from the fitted curve at half-maximal effect
Procedure, shortened: as §1

[18] = qHTS assay to identify small molecule agonists of the hypoxia (HIF-1) signaling pathway (AID 1224846; active = well fitted activation curve with a large enough effect in the signal ratio in the repeat runs, not every such curve was filed as active; the % refers to the signal ratio)
Procedure, shortened: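 Compounds added to ME-180 cells carrying hypoxia-response-element beta-lactamase reporter (0.5% dialyzed FBS, 5 h preplating), 17 h at 37C; agonist activity detected by CCF4-AM B/G FRET read-out.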

[19] = target: Nuclear receptor subfamily 1 group I member 3 (Homo sapiens) (UniProt Q14994); experiment: qHTS assay to identify small molecule antagonists of the constitutive androstane receptor (CAR) signaling pathway (AID 1224838);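 also: HepG2 cells stably expressing hCAR with CYP2B6 luciferase reporter stimulated by CITCO; nearly all actives have a fitted effect of over 40% in size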; also: potency is read from the fitted curve at half-maximal effect
Procedure, shortened: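 Antagonism measured as luciferase signal (ONE-Glo, 30 min, room temperature) in CAR-stimulated cells: HepG2-CYP2B6-hCAR double-stable line exposed 24 hr at 37 C to compound in a 15-point series plus 50 nM CITCO.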

[20] = qHTS assay to identify small molecule antagonists of the estrogen related receptor signaling pathway with the pleiotropic PPARgamma coactivator (PGC) from Tox21 10K library - cell viability counter screen (AID 1224840; active = well fitted cell-killing curve with a large enough effect in the repeat runs, not every such curve was filed as active; also: nearly all actives have a fitted effect of over 40% in size; also: potency is read from the fitted curve at half-maximal effect)
Procedure, shortened: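 Counter-screen for cytotoxicity: after 17.5 h compound exposure at 37 C, CellTiter-Fluor reagent added to PGC/ERR cells for 30 min and fluorescence read. Cells were seeded at 2,000 per well 6 h before dosing.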

| SMILES | Potency [1] | Potency [2] | Potency [3] | Potency [4] | Potency [5] | Potency [6] | Potency [7] | Potency [8] | Potency [9] | activity change, positive = activation [10] | Potency [11] | Potency [12] | Potency [13] | Potency [14] | Potency [15] | Potency [16] | Potency [17] | outcome [18] | Potency [19] | Potency [20] |
| --- | --- | --- | --- | --- | --- | --- | --- | --- | --- | --- | --- | --- | --- | --- | --- | --- | --- | --- | --- | --- |
| O=C(Nc1ccc2[nH]ccc2c1)c1cc2cc(F)ccc2n1Cc1cccc(F)c1 | inactive | inactive | 61.1 µM (active) | 27.3 µM (active) | inactive | 2.73 µM (active) | 43.6 µM (active) | inactive | 6.11 µM (active) | -52.2% (inactive) | inactive | inactive |  |  |  |  |  |  |  |  |
| Oc1ccc(C(c2ccc(O)cc2)(C(F)(F)F)C(F)(F)F)cc1 | inactive | inactive | inactive | 4.31 µM (active) and 5.45 µM (active) | 60.8 µM (active) | inactive | inactive |  | 54.2 µM (active) and 61.1 µM (active) | -65.7% (inactive) and -36.3% (inactive) | 43.4 µM (active) | inactive | 30.5 µM (active) | 113 µM (active) | inactive | inactive | 43.4 µM (active) and inactive |  |  |  |
| C[C@]12Cc3nonc3C[C@@H]1CC[C@@H]1[C@@H]2CC[C@@]2(C)[C@H]1CC[C@]2(C)O | inactive | inactive | inactive |  |  | inactive | 26.8 µM (active) | inactive | 13.3 µM (active) | -58.3% [at 42.5 µM] (inactive) | 21.3 µM (active) | inactive | inactive | 49.2 µM (active) | inactive | inactive |  | inactive |  |  |
| CC(C)(C)c1ccc(CSc2cnn(C(C)(C)C)c(=O)c2Cl)cc1 | inactive |  |  | inactive | 0.0049 µM (active) | inactive |  |  | 0.0054 µM (active) | -52.9% (inactive) | 0.011 µM (active) | inactive |  |  |  |  | inactive | inactive | inactive | inactive |
| C=CC(=O)OCCCCOC(=O)C=C | inactive |  | 61.1 µM (active) | inactive | inactive | 21.7 µM (active) |  | 101 µM (active) | inactive | -26.6% (active) | 34.7 µM (active) | inactive |  |  | 49 µM (active) |  | 43.6 µM (active) |  |  | 48.6 µM (active) |
| Clc1ccc(CO/N=C(\Cn2ccnc2)c2ccc(Cl)cc2Cl)c(Cl)c1 | inactive |  | inactive |  |  |  |  |  | 18.8 µM (active) | -54.4% [at 42.5 µM] (inactive) | 21.3 µM (active) | inactive |  | 49.2 µM (active) | 23.9 µM (active) |  | inactive |  | inactive |  |
| CCCOCC(=Nc1ccc(Cl)cc1C(F)(F)F)n1ccnc1 | inactive |  |  | 48.5 µM (active) |  |  | inactive | inactive |  |  | 48.9 µM (active) |  | 54.4 µM (active) | 101 µM (active) |  |  | 48.9 µM (active) | inactive | inactive |  |
| C=CCC1=C(C)C(OC(=O)C2C(C=C(C)C)C2(C)C)CC1=O (stereo not drawn) | inactive |  | inactive | 16.3 µM (active) | 20.5 µM (active) | inactive |  |  | 20.5 µM (active) | -28.6% (inactive) | 26 µM (active) | inactive |  | 60.1 µM (active) |  | inactive |  |  | inactive |  |
| O=C1c2ccccc2C(=O)C1C(=O)C(c1ccccc1)c1ccc(Cl)cc1 (stereo not drawn) | inactive |  | inactive |  | 6.11 µM (active) | inactive | 9.77 µM (active) |  | 9.69 µM (active) | -59.3% (inactive) | inactive | inactive | inactive | inactive | inactive | inactive | inactive |  | inactive |  |
| Cc1cc(C(C)(C)c2cc(C)c(O)c(C)c2)cc(C)c1O | inactive |  |  | 4.69 µM (active) |  | inactive | inactive | inactive | 26.4 µM (active) | -83.8% (inactive) | 18.9 µM (active) | inactive | 33.2 µM (active) | 109 µM (active) |  |  |  |  | inactive |  |
| CC(C)CC(C)(c1ccc(O)cc1)c1ccc(O)cc1 | inactive |  |  | 6.87 µM (active) and 2.17 µM (active) | 54.6 µM (active) | inactive | inactive | inactive | 54.6 µM (active) and inactive | -67.3% (inactive) and -18.5% (inactive) |  | inactive | 48.7 µM (active) and inactive | 101 µM (active) and 89.8 µM (active) |  | inactive | 55.1 µM (active) |  | 2.44 µM (active) |  |
| CN(C)CCc1c[nH]c2cccc(O)c12 | inactive | inactive |  |  |  |  | inactive |  |  |  |  | inactive |  | inactive | inactive | inactive | inactive |  |  | inactive |
| S=C=Nc1cccc2ccccc12 | inactive | 67.9 µM (active) |  |  |  | inactive | 48.5 µM (active) |  |  | -54.3% (inactive) | inactive | inactive |  |  | inactive | inactive | inactive |  |  | inactive |
| CC(C)(C)C(O)C(Oc1ccc(-c2ccccc2)cc1)n1cncn1 (stereo not drawn) | inactive | inactive |  |  | 54.5 µM (active) | inactive | 54.9 µM (active) |  | 27.3 µM (active) | -60.3% (inactive) | 24.5 µM (active) | inactive |  |  | inactive | inactive | inactive |  | inactive | inactive |
| COc1cccc(C(=O)CCN[C@@H](C)[C@H](O)c2ccccc2)c1 | inactive | inactive |  | inactive | inactive | inactive |  |  | inactive | 2.02% [at 42.5 µM] (inactive) |  | inactive | inactive |  |  | 23.9 µM (active) |  |  |  | inactive |
| CC(C)OC(=S)S | inactive | inactive |  |  |  |  |  | 35.7 µM (active) |  |  | inactive | inactive |  |  | inactive | inactive |  |  |  |  |
